Rows were chosen to be rich in hits. Some 19% of all compounds tested hit in one or more screens of this group.
TDP1 cell noCPT: qHTS for Inhibitors of human tyrosyl-DNA phosphodiesterase 1 (TDP1): qHTS in cells in absence of CPT; DT40 Tdp1-/- hTDP1 cells, no CPT, ATP luminescence, 48 h; Potency, µM (highest dose often 46.2 µM), most hits filed as inhibitors; actives 15% (n = 420,000); AID 686978, 2013; further: nearly all actives have a fitted effect of over 55% in size
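DT40 Tdp1-/-;hTDP1 cells, no CPT (DMSO vehicle only), 400 cells/well; compounds pin-transferred; ≥48 hr, 37 °C; CellTiter-Glo 30 min RT dark, luminescence read.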
HepG2 viability: kills HepG2 cells in TGF-b inhibitor counter-screen | HepG2 CAGA-GFP viability, ATP luminescence, 18 h | AID 588856 | Potency, µM (top dose mostly 46.1 µM), actives largely listed as cytotoxic | actives 0.76% (n = 410,000)
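HepG2 CAGA-GFP cells (1000/well, DMEM with 1% FBS) received compound, then TGF-beta at 500 pg/mL final, and were incubated 18 hours at 37 degrees C. Viability was read by CellTiter-Glo luminescence. Media-only wells were set as complete cell-killing and DMSO as no toxicity.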
TGFb inhibitor: TGF-b pathway inhibition; HepG2 CAGA-GFP TGF-b/SMAD3 reporter, GFP fluorescence, 18 h; TGF-beta stimulated, 500 pg/mL final; Potency, µM (highest dose often 46.1 µM), most hits filed as inhibitors; actives 1.2% (n = 410,000); AID 588855; further: nearly all actives have a fitted effect of over 65% in size
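HEPG2 CAGA-GFP cells (1000/well, DMEM with 1% FBS) were pre-incubated 2 h at 37 degrees C, given compound by pin tool, then stimulated with TGF-beta at 500 pg/mL final for 18 h before per-cell GFP fluorescence imaging.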
TDP1 cell CPT: growth inhibition of DT40 Tdp1-/-;hTDP1 cells with camptothecin (screen for TDP1 inhibitors); chicken DT40 Tdp1-/-;hTDP1 cells + 20 nM CPT, ATP luminescence, 48 h; actives 12% (n = 420,000); AID 686979; Potency, µM (titrated, usually from 46.2 µM), hits mostly inhibitors; further: nearly all actives have a fitted effect of over 55% in size
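Chicken DT40 Tdp1-/- cells stably complemented with human TDP1 were seeded at 400 cells/well in medium containing 20 nM camptothecin, exposed to pin-transferred compounds, and grown at 37 °C for at least 48 hr. Viability was read as ATP luminescence.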
TDP1 inh: blocks human tyrosyl-DNA phosphodiesterase 1 | Potency, µM (highest dose often 130 µM), usual class: inhibitors | recombinant TDP1, AlphaScreen DNA substrate cleavage | Q9NUW8 | actives 0.28% (n = 350,000); further: nearly all actives have a fitted effect of over 40% in size
Target sequence (Q9NUW8 whole entry, looked up): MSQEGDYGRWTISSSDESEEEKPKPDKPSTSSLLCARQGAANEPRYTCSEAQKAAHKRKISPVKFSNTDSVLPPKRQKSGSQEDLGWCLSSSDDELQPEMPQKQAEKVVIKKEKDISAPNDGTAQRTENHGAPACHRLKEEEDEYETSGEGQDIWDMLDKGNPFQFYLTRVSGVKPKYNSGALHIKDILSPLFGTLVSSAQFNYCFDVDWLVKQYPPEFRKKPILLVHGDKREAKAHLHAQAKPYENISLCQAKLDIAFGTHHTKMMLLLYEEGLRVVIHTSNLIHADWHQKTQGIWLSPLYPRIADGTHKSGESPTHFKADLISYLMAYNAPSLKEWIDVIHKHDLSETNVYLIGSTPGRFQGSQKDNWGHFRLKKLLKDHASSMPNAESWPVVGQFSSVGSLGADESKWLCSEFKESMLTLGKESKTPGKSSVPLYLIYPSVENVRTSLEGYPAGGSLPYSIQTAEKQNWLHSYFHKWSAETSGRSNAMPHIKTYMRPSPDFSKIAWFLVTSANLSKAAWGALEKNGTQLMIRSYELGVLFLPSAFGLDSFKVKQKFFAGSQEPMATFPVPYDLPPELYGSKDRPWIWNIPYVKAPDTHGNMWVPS
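AlphaScreen read-out: signal falls as enzyme removes the 3' tyrosine-FITC from a 5'-biotinylated DNA oligo (15 nM, 5 min, RT). Enzyme was E. coli-made recombinant Tdp1 at 1 nM, exposed to compound for 15 min beforehand; beads 10 ug/ml, 10 min.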
IL1B secr inh: inflammasome signaling inhibition, IL-1 beta readout | THP-1 LPS/ATP IL-1B secretion, AlphaLISA, 16 h; hits give low values | activity change, % at 57.5 µM | actives 4.7% (n = 360,000) | AID 743279; in the data active means activity change below about -50%; inconclusive means mostly about -30% to -49%
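Secreted IL-1B measured by AlphaLISA bead assay after 16 h compound exposure of THP-1 cells; compounds (final up to 57.5 uM) added 1 h before LPS (250 ng/mL) and ATP (1.25 mM) stimulation; lower signal means less secretion.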
Numbers stand for hits; – = inactive; ? = inconclusive; · = no result given; ! = a repeat was not active; [ ] = remark or other dose. Unless noted, the call rests on the fitted dose curve; in most records, active means well fitted curve in the direction sought with a large enough effect; inconclusive means small, poorly fitted or top-dose-only effect, or another doubt; inactive means no such curve, though single readings can be large; an effect the other way counts as inactive or inconclusive.

SMILES	TDP1 cell noCPT	HepG2 viability	TGFb inhibitor	TDP1 cell CPT	TDP1 inh	IL1B secr inh
FC(F)(F)c1cccc(C2=CCN(CCc3ccc4ccccc4c3)CC2)c1	–	·	·	–	–	·
CN[C@@H]1C[C@H](c2ccc(Cl)c(Cl)c2)c2ccccc21	9.4µM	·	·	8.4µM	–	·
COc1ccc(NC(=O)c2oc3ccc(S(=O)(=O)N(C)C4CCCCC4)cc3c2C)cc1	8.2µM	–	–	10µM	–	·
C[C@H](CCC(=O)O)[C@H]1CC[C@H]2[C@H]3C(CC[C@]12C)[C@@]1(C)CC[C@@H](O)C[C@H]1C[C@H]3O (stereo partly drawn)	–	·	·	–	–	·
c1csc(CN2CC[C@@]3(CCCNC3)C2)n1	–	·	·	–	·	·
C[C@H](N)[C@@H](O)c1ccccc1	·	·	·	·	–[21 µM]	·
N#Cc1cc2c(nc1SCC(=O)Nc1ccc(C(F)(F)F)cc1)C1CCN2CC1	23.1µM	–	?	13µM	–	·
COC(=O)C(O)(c1ccc(NC(=S)NC(=O)c2ccc(Cl)cc2Cl)cc1)C(F)(F)F (stereo not drawn)	14.6µM	–	?	?	–	–
O=C(Cn1ncc2ccsc2c1=O)N1CCC2(CC1)OCCO2	–	–	–	–	–	–
N#CC1=C(N)Oc2c(c(=O)oc3ccccc23)C1c1ccncc1 (stereo not drawn)	–	–	–	–	–	–
COc1ccc(CCNC(=O)c2cnc3sc(N4CCCCCC4)nn3c2=O)cc1	9.2µM	–	–	20.6µM	–	·
N#Cc1cc2c(nc1SCC(=O)Nc1cc(Cl)ccc1Cl)C1CCN2CC1	?	–	?	18.4µM	–	–
COc1ccc(OC)c(NC(=O)Cn2cc(C(=O)c3ccccc3F)c3ccccc32)c1	23.1µM	–	–	?	–	·
c1ccc2c(c1)-c1cccc3cccc-2c13	–	–	–	–	–	–
O=C1CCCC2[C@@H]3CCCN4CCC[C@@H](CN12)C34 (stereo partly drawn)	–	·	·	–	–	·
ClCCN(CCCl)c1ccc(C=Cc2ccncn2)cc1	9.2µM	–	–	6.5µM	·	?
CCCCC/C=C\C[C@@H](/C=C/C=C\C/C=C\CCCC(=O)O)OO	–[0.628 µM]	·	·	–[0.628 µM]	–	·
CCCC[C@@H](C)[C@@H](OC(=O)C[C@@H](CC(=O)O)C(=O)O)[C@H](C[C@@H](C)CCCCCC[C@@H](O)C[C@H](O)[C@H](C)N)OC(=O)C[C@@H](CC(=O)O)C(=O)O	·	·	·	·	–	·
C=CCc1ccccc1OCCn1c(C2CC(=O)N(Cc3ccc(F)cc3)C2)nc2ccccc21 (stereo not drawn)	?	–	16µM	16µM	–	·
Cc1ncc(CO)c(CN)c1O	–	·	·	?	–	·
C=C(C)CSc1nnc([C@@H](N)Cc2c[nH]c3ccccc23)o1	–	–	–	–	–	–
CN1CC[C@@]2(C)c3cc(O)ccc3N(C)C12 (stereo partly drawn)	?	–	?	4µM	–	·
O=C(Cl)c1ccccc1F	·	·	·	·	–	·
CCCCC1(C2CCCC2)Cc2cc(OCCCC(=O)O)c(Cl)c(Cl)c2C1=O (stereo not drawn)	·	·	·	·	–	·
Cc1cccc(C)c1NC(=O)CN(C)CC(=O)Nc1ccc(C#N)c(Cl)c1	13µM	–	–	18µM	–	–
SMILES	TDP1 cell noCPT	HepG2 viability	TGFb inhibitor	TDP1 cell CPT	TDP1 inh	IL1B secr inh
CCOc1cc(OP(=S)(OC)OC)nc(CC)n1	·	·	·	·	–	·
ClCCN(CCCl)c1ccc(/C=C/c2ccnc3ccccc23)cc1	3.5µM	–	–	4µM	·	·
CCSc1cc(C2C(C#N)=C(N)Oc3n[nH]c(C)c32)c(C)o1 (stereo not drawn)	16.4µM	–	?	?	–	-96.6
CC(=O)OCC(=O)C1CCC2C3CC=C4CC(O)CC[C@@]4(C)C3CC[C@]12C (stereo partly drawn)	–	·	·	–	–	·
O=C1Nc2ccc(Cl)cc2C(c2ccccc2)=NC1O (stereo not drawn)	?	·	·	?	–	·
CNCC/C=C/c1cccnc1	–	·	·	–	–	·
Cc1ccc(Cn2cccc(C(=O)Nc3nnc(C)s3)c2=O)cc1	–	–	–	–	–	·
CCC1(NS(=O)(=O)c2ccc(N)cc2)C(=O)N(C)C(=O)N(C)C1=O	?	–	?	?	·	–
COc1ccc(-n2c(/C=C\c3ccccc3F)nc3ccccc3c2=O)cc1OC	16.4µM	–	–	23.1µM	–	·
c1ccc2sc(C3(NCC4CC4)CCCCC3)cc2c1	13µM	·	·	16µM	–	·
CC(=O)c1ccc(N2CCN(c3ccc4cc(S(=O)(=O)N5CCCCC5)ccc4n3)CC2)cc1	3.7µM	–	–	?	–	·
Cc1ccc(C(=O)Nc2nc3ccccc3[nH]2)cc1	18µM	–	–	?	–	–
COc1ccccc1-n1c(/C=C/c2ccccn2)nc2ccccc2c1=O	?	–	–	?	·	·
Brc1ccc2[nH]cc(/C=N/N3CCCCC3)c2c1	15µM	–	?	?	–	-65
COC(=O)c1nc(-c2ccc3c(n2)C(=O)C(N)=C(OC)C3=O)c(N)c(-c2ccc(OC)c(OC)c2O)c1C	0.92µM	–	?	0.461µM	–	-55.1
CCN(CC)P(=O)(Nc1ccc([N+](=O)[O-])cc1)c1c(C)nn(CCC#N)c1NC(=O)c1ccc(Cl)cc1Cl (stereo not drawn)	23µM	–	?	18µM	–	–
CCOc1cc2c(cc1OCC)-n1cccc1C(c1ccccc1F)NC2 (stereo not drawn)	18µM	–	–	?	·	?
N#Cc1ccc(NC(=O)CN2C(=O)NC3(CCCC3)C2=O)cc1Cl	?	–	–	–	–	–
O=c1[nH]c(=S)[nH]c(O)c1N=Nc1ccc(S(=O)(=O)N2CCc3ccccc32)cc1	–	–	–	–	–	–

Assay outcomes (PubChem BioAssay)
